An excerpt weighted towards active compounds, which were near 3.5% of everything screened.
TEAD-YAP inh: TEAD-YAP interaction inhibition; inhibition, % at 9.12 µM; actives 1.4% (n = 640,000); HEK-TIYL cells, TEAD-Gal4/YAP UAS-luciferase luminescence; in the data active = inhibition above about 32%
FBW7 activator: activators of human E3 ligase FBW7 | Q969H0 | AlphaScreen FBW7–phospho-cyclin E peptide binding, activator screen | normalized activity (activation), % at 26.1 µM | actives 0.13% (n = 650,000); in the data active = normalized activity above about 1.9%;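 also: purified mutant Fbw7 with reduced substrate affinity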
Target sequence (Q969H0 whole entry, looked up): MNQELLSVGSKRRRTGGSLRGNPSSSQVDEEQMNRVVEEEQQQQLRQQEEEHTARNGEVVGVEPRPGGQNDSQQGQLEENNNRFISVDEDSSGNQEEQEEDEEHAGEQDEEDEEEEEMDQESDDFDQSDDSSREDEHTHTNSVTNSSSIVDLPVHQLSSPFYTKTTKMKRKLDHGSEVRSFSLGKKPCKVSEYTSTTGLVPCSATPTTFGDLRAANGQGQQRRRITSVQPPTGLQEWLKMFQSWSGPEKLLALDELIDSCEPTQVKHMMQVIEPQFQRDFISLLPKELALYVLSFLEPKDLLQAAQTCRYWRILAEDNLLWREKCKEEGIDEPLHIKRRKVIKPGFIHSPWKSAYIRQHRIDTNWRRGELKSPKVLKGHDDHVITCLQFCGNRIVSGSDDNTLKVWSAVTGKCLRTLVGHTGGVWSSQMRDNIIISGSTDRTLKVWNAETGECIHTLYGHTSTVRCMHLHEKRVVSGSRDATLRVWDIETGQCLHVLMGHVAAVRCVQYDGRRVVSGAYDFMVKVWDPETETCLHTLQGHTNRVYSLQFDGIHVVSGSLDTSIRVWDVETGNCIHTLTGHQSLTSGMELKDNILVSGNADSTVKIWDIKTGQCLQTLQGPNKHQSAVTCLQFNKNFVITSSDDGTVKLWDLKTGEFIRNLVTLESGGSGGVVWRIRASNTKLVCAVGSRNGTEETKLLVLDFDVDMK
MITF inh: blocks human microphthalmia-associated transcription factor; actives 0.91% (n = 650,000); AlphaScreen MITF homodimerization, bead proximity signal; inhibition, % at 2.6 µM; in the data active = inhibition above about 50%
GPR151 ag: human GPR151 activation. PathHunter beta-arrestin GPR151 cells, luminescence. activation, % at 11.2 µM. actives 1% (n = 650,000). AID 1508602; in the data active = activation above about 4.9%
Large screens that a line does not name were inactive.

COc1ccccc1-n1c(SCC(=O)Nc2nc(C)cs2)nnc1-c1ccncc1	TEAD-YAP inh 51.2
COc1ccc(CN2CCCCC2)c(OC)c1OC	none
CS(=O)(=O)Nc1cccc(C2=NN3C(C2)c2ccccc2OC3c2ccc(F)cc2)c1 (stereo not drawn)	none
Cc1ccc(C(C)C)c(OCC(=O)N/N=C/c2ccc(O)c(O)c2)c1	TEAD-YAP inh 47
CCCOC(=O)c1c(NC(=O)/C=C/C(=O)O)sc2c1CCCC2	TEAD-YAP inh 37
CCCNc1nc(-c2cccc(C(C)=O)c2)nc2c1ncn2C1CCCCC1	none
CC(=O)Nc1ccc2oc(-c3ccccc3F)nc2c1	none
CC(C)(C)NC1CC(=O)N(c2cccc(Cl)c2)C1=O (stereo not drawn)	none
Cc1ccc(C2CC(C(F)(F)F)n3ncc(C(=O)Nc4cccnc4)c3N2)cc1 (stereo not drawn)	none
COc1ccc(N2C(C(C)=O)=NN(c3ccccc3)C2c2ccccc2OCc2c(Cl)cccc2Cl)cc1 (stereo not drawn)	TEAD-YAP inh 45
CCOc1ccc2c(C)c(C)c(=O)oc2c1	none
CCN(CC)c1ncnc2c1cnn2-c1cccc(C)c1	TEAD-YAP inh 60
NC(=O)NC(=O)COC(=O)c1oc2ccccc2c1COc1ccccc1	none
COc1ccc(N2CCN(CC(O)COC(C)(C)C)CC2)cc1 (stereo not drawn)	none
NC(CCCc1ccccc1)c1ccc2c(c1)OCCO2 (stereo not drawn)	TEAD-YAP inh 55
CCN(CC)c1nc(Nc2ccc(N3CCOCC3)cc2)nc(Nc2ccc(-n3ccnc3)cc2)n1	TEAD-YAP inh 65
O=C(N/N=C/c1ccccc1F)c1cc(O)c(O)c(O)c1	MITF inh 55
CC(=O)[C@]1(O)Cc2c(O)c3c(c(O)c2[C@@H](O[C@H]2C[C@H](N)[C@H](O)[C@H](C)O2)C1)C(=O)c1ccccc1C3=O	none
C#CCOc1ccc2c(c1)c(C(=O)OCC)c(C)n2C	none
CCc1ccc(-c2cc(C(=O)Nc3ccc(C(=O)OC)cc3)c3ccccc3n2)cc1	none
COc1cc(Cl)c(C)cc1NC(=O)COc1ccc(Br)cc1CO	none
CCCCOc1ccc(-c2nn(-c3ccccc3)cc2/C=c2\sc3nc(=O)c(C)nn3c2=O)cc1C	none
COc1ccc2[nH]c(=O)c(CN(CC3CCCO3)S(=O)(=O)c3ccccc3F)cc2c1 (stereo not drawn)	TEAD-YAP inh 34
O=C(Cn1nnc(-c2ccccc2)n1)N/N=C/c1ccccc1C(F)(F)F	none
COCCN(Cc1ccccn1)C(Cc1ccccc1)C1CCN(Cc2cnn(C)c2)CC1 (stereo not drawn)	none
COc1ccc(OC)c(N(CC(=O)Nc2ccccc2F)S(C)(=O)=O)c1	none
O=C(O)c1ccc(C(=O)Nc2ccccc2S(=O)(=O)Nc2nccs2)cc1	FBW7 activator 3.7
Cc1ccc(C(=O)Nc2sc3c(c2C(=O)O)CCCCC3)cc1	TEAD-YAP inh 83
Cc1noc(C)c1-c1cncc(C(=O)NC2CC2)c1	none
c1ccc(-n2cnc3c(NC4CC4)nc(Nc4cccnc4)nc32)cc1	TEAD-YAP inh 42
N#Cc1c(NC(=O)c2cc3ccccc3oc2=O)sc2c1CCCCCC2	none
CCCN1C(=O)c2ccc(C(=O)Nc3ccc(O)cc3C)cc2C1=O	none
Cc1sc(NC(=O)CN(C(=O)NC2CCCCC2)C2CCCC2)c(C(N)=O)c1C	none
CNc1c(-c2nc(-c3ccc(OC)cc3)n[nH]2)nnn1Cc1ccccc1Cl	TEAD-YAP inh 46
c1n[nH]c(-c2ccc3cnc(Nc4ccc(-n5cnc(N6CCOCC6)n5)cc4)nc3c2)n1	TEAD-YAP inh 65
Cc1ccn2cc(-c3ccc(S(=O)(=O)N(C)C)cc3)nc2c1	TEAD-YAP inh 48
C(=N\N1CCN(c2ccccn2)CC1)/c1ccc2ncccc2c1	none
Cc1cc2nc3c(nc2cc1C)-c1ccccc1C3=O	TEAD-YAP inh 33
Cc1nnc(N/N=C/c2c(O)ccc3ccccc23)[nH]c1=O	TEAD-YAP inh 89
CC(C)c1ccc(C#N)c(SCC(=O)Nc2ccccc2C(=O)O)n1	FBW7 activator 3.9
CCc1ccc(NS(=O)(=O)c2cc(Br)cc3c2N(C(C)=O)CC3)cc1	TEAD-YAP inh 47.0
Cc1ccccc1CN1C[C@@H]2C[C@@H](c3ccccn3)N3CCC[C@@]23C1=O	none
COc1ccc(NC(=O)c2ccc(NC(=O)CSc3nnc(N)s3)cc2)cc1	FBW7 activator 8.2
OCCC1CCCCN1c1ccnc2c(-c3ccc(O)cc3)cnn12 (stereo not drawn)	TEAD-YAP inh 93
COc1ccc(-c2cccc(C(=O)NCc3nc4ccccc4[nH]3)c2)cc1	none
COc1cc(OC)cc(C(=O)c2c(N)sc3c2CCCC3)c1	none
Cc1nc(N2CCCC2)c2ccsc2n1	none

From PubChem BioAssay
